Data taken from PubChem BioAssay (NCATS).
Results filed as inconclusive are left out. A call without a number means that no potency is given here. The source made the active and inactive calls. The call rests on the fitted dose curve; in most records, active means well fitted curve in the direction sought with a large enough effect; inconclusive means small, poorly fitted or top-dose-only effect, or another doubt; inactive means no such curve, though single readings can be large; an effect the other way counts as inactive or inconclusive.

Legend:
[1] = qHTS of pediatric cancer cell lines to identify multiple opportunities for drug repurposing: Primary screen for SJ-GBM2 cells (AID 1347091); conditions: SJ-GBM2 viability, CellTiter-Glo luminescence, 48 h; series mostly up to 46 µM; further: potency means the concentration at half of the fitted maximal effect
How it was run: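 Cell viability, CellTiter-Glo luminescence; 500-1,000 cells/well, 8- or 11-point titration, 48 h compound exposure at 37 degrees C, 5% CO2. Controls: DMSO neutral, bortezomib 2.3 µM final as positive.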

[2] = qHTS of pediatric cancer cell lines to identify multiple opportunities for drug repurposing: Primary screen for BT-37 cells (AID 1347094); conditions: BT-37 viability, CellTiter-Glo luminescence, 48 h; series mostly up to 57.3 µM; further: potency means the concentration at half of the fitted maximal effect
How it was run: (§1)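 CRCs from 8- or 11-point titrations (lowest final 0.59 nM NPC, 0.78 nM MIPE). Cell viability: CellTiter-Glo after 48 h incubation, 15 min room-temperature development, luminescence imaging.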

[3] = qHTS of pediatric cancer cell lines to identify multiple opportunities for drug repurposing: Primary screen for NB-EBc1 cells (AID 1347095); conditions: NB-EBc1 neuroblastoma viability, CellTiter-Glo luminescence, 48 h; series mostly up to 46 µM; further: potency means the concentration at half of the fitted maximal effect
How it was run: as §1

[4] = qHTS of pediatric cancer cell lines to identify multiple opportunities for drug repurposing: Primary screen for U-2 OS cells (AID 1347096); conditions: U-2 OS viability, CellTiter-Glo luminescence, 48 h; series mostly up to 46 µM; further: nearly all actives have a fitted effect of over 50% in size
How it was run: (§2)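 Cells (500-1,000/well) rested 5 h, then received compounds for 48 h; metabolically active cells were measured by CellTiter-Glo luminescence. Final concentrations spanned up to 46 µM (MIPE, 11-point) or 0.59 nM-46 µM (NPC, 8-point) in primary screens, 11-point in follow-ups.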

[5] = qHTS of pediatric cancer cell lines to identify multiple opportunities for drug repurposing: Primary screen for SK-N-SH cells (AID 1347098); conditions: SK-N-SH viability, CellTiter-Glo luminescence, 48 h; series mostly up to 57 µM; further: nearly all actives have a fitted effect of over 65% in size; further: potency means the concentration at half of the fitted maximal effect
How it was run: as §2

[6] = qHTS of pediatric cancer cell lines to identify multiple opportunities for drug repurposing: Primary screen for Saos-2 cells (AID 1347097); conditions: Saos-2 viability, CellTiter-Glo ATP luminescence, 48 h; series mostly up to 46 µM; further: nearly all actives have a fitted effect of over 40% in size; further: potency means the concentration at half of the fitted maximal effect
How it was run: as §1

[7] = qHTS of pediatric cancer cell lines to identify multiple opportunities for drug repurposing: Primary screen for SK-N-MC cells (AID 1347093); conditions: SK-N-MC viability, CellTiter-Glo luminescence, 48 h; series mostly up to 46 µM; further: potency means the concentration at half of the fitted maximal effect
How it was run: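 Metabolically active cells were quantified by ATP-dependent luminescence (CellTiter-Glo, 15 min at room temperature) following 48 h treatment. Cells had been plated at 500-1,000 per well and settled for 5 h beforehand.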

[8] = qHTS of pediatric cancer cell lines to identify multiple opportunities for drug repurposing: Primary screen for NB1643 cells (AID 1347099); conditions: NB1643 neuroblastoma viability, CellTiter-Glo luminescence, 48 h; series mostly up to 46 µM; further: nearly all actives have a fitted effect of over 50% in size; further: potency means the concentration at half of the fitted maximal effect
How it was run: as §1

Compound	Potency [1]	Potency [2]	Potency [3]	Potency [4]	Potency [5]	Potency [6]	Potency [7]	Potency [8]
CN1[C@H]2CC[C@H]1CC(OC(=O)c1c[nH]c3ccccc13)C2 (stereo partly drawn)	inactive	inactive	inactive	inactive	24.1 µM (active)	–	–	–
CNC(=O)[C@H](Cc1ccccc1)NC(=O)[C@H](CC(C)C)[C@H](CSc1cccs1)C(=O)NO	inactive	–	inactive	inactive	–	–	–	–
CCCCC(C=O)NC(=O)C(CC(C)C)NC(=O)OCc1ccccc1 (stereo not drawn)	inactive	–	inactive	inactive	–	inactive	–	–
Cc1nn(Cc2ccccc2Cl)c(C)c1CN(C)CC(O)COc1ccc(Cl)cc1 (stereo not drawn)	20.9 µM (active)	–	–	inactive	24.1 µM (active)	inactive	1.87 µM (active)	14.8 µM (active)
COc1cc2nccc(Oc3ccc(NC(=O)Nc4ccc(F)cc4F)c(F)c3)c2cc1OC	2.96 µM (active)	inactive	2.35 µM (active)	–	inactive	–	3.72 µM (active)	–
O=S(=O)(NCCNCC=Cc1ccc(Br)cc1)c1cccc2cnccc12	11.8 µM (active)	–	16.6 µM (active)	–	19.2 µM (active)	16.6 µM (active)	–	–
CCCCC[C@H](O)C=C[C@H]1[C@H](O)CC(=O)[C@H]1CCCCCCC(=O)O	inactive	inactive	inactive	–	inactive	inactive	inactive	–
N#CC1(c2cccc(C(=O)Nc3cc(Oc4ccc5nc(NC(=O)C6CC6)sc5n4)ccc3F)c2Cl)CC1	inactive	–	–	–	–	–	–	inactive
CCCCCCCCCCCCCCCC(=O)O[C@H]1[C@@H](O)[C@@H](O)[C@@H]([C@H](NC(=O)[C@@H]2C[C@@H](CCC)CN2C)[C@H](C)Cl)O[C@@H]1SC	inactive	–	inactive	inactive	–	inactive	18.7 µM (active)	–
COc1c(C)c2c(c(O)c1CC=C(C)CCC(=O)OCCN1CCOCC1)C(=O)OC2	inactive	1.53 µM (active)	0.59 µM (active)	–	–	inactive	1.18 µM (active)	–
O=C(NC[C@H](O)CO)c1ccncc1Nc1ccc(I)cc1F	inactive	–	–	–	21.5 µM (active)	–	5.26 µM (active)	inactive
O=S(=O)(O)c1ccc2cc(N=Nc3cc(S(=O)(=O)O)c4cccnc4c3O)ccc2c1	inactive	–	–	inactive	–	–	18.7 µM (active)	–
CSc1cccc(Nc2ncc3cc(-c4c(Cl)cccc4Cl)c(=O)n(C)c3n2)c1	0.418 µM (active)	–	0.372 µM (active)	–	inactive	0.118 µM (active)	0.0935 µM (active)	0.209 µM (active)
OC[C@H]1O[C@@H](OCCc2ccc(O)cc2)[C@H](O)[C@@H](O)[C@H]1O	inactive	inactive	–	inactive	–	–	26.4 µM (active)	–
CC1(C)CC(=O)c2c(C(F)(F)F)nn(-c3ccc(C(N)=O)c(NC4CCC(O)CC4)c3)c2C1 (stereo not drawn)	0.264 µM (active)	–	0.148 µM (active)	inactive	0.304 µM (active)	–	0.0743 µM (active)	–
C#CCN(C)CC1=Cc2ccccc2Oc2ccccc21	inactive	–	–	inactive	inactive	–	–	–
O=C(Nc1ccc(OC(F)(F)F)cc1)c1sccc1NCc1ccnc2ccccc12	inactive	–	inactive	–	inactive	18.7 µM (active)	26.4 µM (active)	–
NC(N)=Nc1nc(CSCCC(N)=NS(N)(=O)=O)cs1	inactive	inactive	–	inactive	19.2 µM (active)	inactive	10.5 µM (active)	8.33 µM (active)
COc1ccc2ccc(=O)oc2c1CC=C(C)C	inactive	–	–	–	inactive	18.7 µM (active)	9.35 µM (active)	–
NC(=O)c1nnn(Cc2cc(Cl)c(C(=O)c3ccc(Cl)cc3)c(Cl)c2)c1N	18.7 µM (active)	–	–	–	30.4 µM (active)	23.5 µM (active)	23.5 µM (active)	–
O=C(Nc1cccc(C(F)(F)F)c1)Nc1cc(S(=O)(=O)NC2CC2)ccc1-c1ccsc1	26.4 µM (active)	–	23.5 µM (active)	inactive	inactive	29.6 µM (active)	–	–
O=C(c1ccc(C(=O)N2CCC(N3CCCC3)CC2)c(Nc2ccccc2)c1)N1CCC(N2CCCC2)CC1	inactive	inactive	inactive	inactive	inactive	inactive	–	inactive
CN1CCC[C@H]1CCO[C@](C)(c1ccccc1)c1ccc(Cl)cc1	inactive	–	inactive	inactive	30.4 µM (active)	–	20.9 µM (active)	20.9 µM (active)
